The source of these data is PMC5700166.

Common to all, as to test: protein-binding microarray (PBM); PBM: ~300 nM protein, 6 mM HEPES pH 7.8, 80 mM KCl, 0.5 mM EDTA, 0.5 mM EGTA, 6% glycerol, 35 ng/ul poly-dIdC, 1% milk, 1 h, room temperature; Ap Aiptasia and Nv Nematostella (sea anemones) / Co Capsaspora / Aq Amphimedon (sponge) / Dm Drosophila / Hu human; RHD is the Rel homology domain; high values mean tight binding
Common to all, as to settings: dsDNA, one strand shown

The target of test [1] is T1, GST-Ap-NF-kB RHD (Exaiptasia pallida (Aiptasia), UniProt A0A913YAJ5 2-422).
T1 sequence: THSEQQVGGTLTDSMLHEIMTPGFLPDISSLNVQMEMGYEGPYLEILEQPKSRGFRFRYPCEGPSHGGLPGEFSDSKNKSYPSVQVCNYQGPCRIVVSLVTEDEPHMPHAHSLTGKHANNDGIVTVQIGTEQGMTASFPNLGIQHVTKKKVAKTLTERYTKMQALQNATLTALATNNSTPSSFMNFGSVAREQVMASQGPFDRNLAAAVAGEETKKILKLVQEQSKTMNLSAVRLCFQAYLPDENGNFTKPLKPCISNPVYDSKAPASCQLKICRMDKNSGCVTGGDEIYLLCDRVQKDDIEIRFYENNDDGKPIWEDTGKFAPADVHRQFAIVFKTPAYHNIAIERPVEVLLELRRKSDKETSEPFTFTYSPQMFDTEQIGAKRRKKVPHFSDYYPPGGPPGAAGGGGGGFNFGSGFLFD

The target in test [2] is T2, GST-Nv-NF-kB (Cys allele) (Nematostella vectensis, UniProt E5G601 2-411).
T2 sequence: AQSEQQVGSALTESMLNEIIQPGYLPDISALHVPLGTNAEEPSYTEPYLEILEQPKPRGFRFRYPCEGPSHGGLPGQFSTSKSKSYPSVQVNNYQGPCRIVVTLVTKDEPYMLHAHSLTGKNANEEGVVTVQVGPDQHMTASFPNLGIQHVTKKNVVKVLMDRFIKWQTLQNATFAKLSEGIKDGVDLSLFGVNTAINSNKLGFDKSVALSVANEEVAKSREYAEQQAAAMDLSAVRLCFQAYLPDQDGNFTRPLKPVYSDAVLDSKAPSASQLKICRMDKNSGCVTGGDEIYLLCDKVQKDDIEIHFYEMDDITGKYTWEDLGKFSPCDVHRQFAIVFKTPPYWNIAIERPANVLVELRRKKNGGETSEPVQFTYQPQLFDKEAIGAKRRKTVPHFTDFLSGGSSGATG

The target of test [3] is T3, GST-Nv-NF-kB (Ser allele) (Nematostella vectensis, UniProt A7UNT2 2-411).
T3 sequence: T2 sequence with Q21R, C66S, S207N, E215Q, V217A, E225K, A268E, D399E

In test [4] the target is T4, GST-Co-NF-kB (Capsaspora owczarzaki, UniProt F1ARL5 200-546).
T4 sequence: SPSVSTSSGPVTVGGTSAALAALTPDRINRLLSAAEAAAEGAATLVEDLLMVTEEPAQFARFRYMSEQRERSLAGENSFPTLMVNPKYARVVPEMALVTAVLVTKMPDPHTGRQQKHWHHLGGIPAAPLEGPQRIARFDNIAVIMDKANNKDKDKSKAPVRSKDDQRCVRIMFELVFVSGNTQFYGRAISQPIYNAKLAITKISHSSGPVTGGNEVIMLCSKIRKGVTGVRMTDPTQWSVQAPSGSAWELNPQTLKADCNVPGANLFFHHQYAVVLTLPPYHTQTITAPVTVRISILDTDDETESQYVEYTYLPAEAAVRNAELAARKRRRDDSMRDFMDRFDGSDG

Test [5] has as its target T5, GST-Aq-NF-kB (Amphimedon queenslandica, UniProt A9Y5G7 2-389).
T5 sequence: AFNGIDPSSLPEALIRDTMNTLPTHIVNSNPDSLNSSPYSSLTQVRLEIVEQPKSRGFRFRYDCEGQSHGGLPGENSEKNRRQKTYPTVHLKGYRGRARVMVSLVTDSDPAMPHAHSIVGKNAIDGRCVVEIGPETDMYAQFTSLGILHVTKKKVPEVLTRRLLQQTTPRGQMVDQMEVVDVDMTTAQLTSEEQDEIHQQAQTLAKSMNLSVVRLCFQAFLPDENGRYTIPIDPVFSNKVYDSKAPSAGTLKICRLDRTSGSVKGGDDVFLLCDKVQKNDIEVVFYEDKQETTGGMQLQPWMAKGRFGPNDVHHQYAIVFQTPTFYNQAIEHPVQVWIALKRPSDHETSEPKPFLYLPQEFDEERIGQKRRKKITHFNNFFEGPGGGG

Test [6] deals with GST-Hu-p50 (Homo sapiens, UniProt P19838 7-356).
Chain of GST-Hu-p50 (P19838 7-356): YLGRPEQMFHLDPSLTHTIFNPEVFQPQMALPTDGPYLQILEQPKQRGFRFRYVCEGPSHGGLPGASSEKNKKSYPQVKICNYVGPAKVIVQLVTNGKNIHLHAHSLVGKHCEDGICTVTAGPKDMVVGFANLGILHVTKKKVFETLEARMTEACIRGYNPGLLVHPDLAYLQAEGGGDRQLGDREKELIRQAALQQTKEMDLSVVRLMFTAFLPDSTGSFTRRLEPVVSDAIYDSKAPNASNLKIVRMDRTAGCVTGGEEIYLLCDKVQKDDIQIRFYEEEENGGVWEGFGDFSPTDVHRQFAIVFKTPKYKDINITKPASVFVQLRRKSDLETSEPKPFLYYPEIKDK

Substitutions are numbered along the chain they refer to.

“CCGATTAACATCAGCACGGGAAATGATGTTAATCGGGTCTTGATTCGCTTGACGCTGCTG”: the binding signal in test [1] was found to be 1.76 z-score; in test [2], 2.98 z-score; in test [3] it was 2.41 z-score; in test [4] it was 2.59 z-score; in test [5] it was 2.77 z-score; in test [6], 1.64 z-score.
Regarding “CCGATTAACATCAGATGGGAAAATGATGTTAATCGGGTCTTGATTCGCTTGACGCTGCTG”, the binding signal in test [1] worked out at 2.47 z-score; in test [2] it was 4.24 z-score; in test [3], 5.39 z-score; in test [4] it was 2.47 z-score; in test [5] it was 2.28 z-score; in test [6] it was 2.37 z-score.
Consider “CCGATTAACATCAAATTTCCGGATGATGTTAATCGGGTCTTGATTCGCTTGACGCTGCTG”, for which the binding signal in test [5] worked out at 1.25 z-score.
The same measure, in the same setting: as for “CCGATTAACATCAAGAATTTCCGTGATGTTAATCGGGTCTTGATTCGCTTGACGCTGCTG”, the figure is 1.89 z-score.
Same read-out and setting: under “CCGATTAACATCAAGGACATTCCTGATGTTAATCGGGTCTTGATTCGCTTGACGCTGCTG” stands 1.43 z-score.
In the case of “CCGATTAACATCAAGTGGGAAAATGATGTTAATCGGGTCTTGATTCGCTTGACGCTGCTG”, the binding signal worked out at 1.71 z-score in test [1]; 4.11 z-score in test [2]; 4.29 z-score in test [3]; 2.91 z-score in test [4]; 2.08 z-score in test [5]; 2.66 z-score in test [6].
For the sequence “CCGATTAACATCAGGGAAAGCTATGATGTTAATCGGGTCTTGATTCGCTTGACGCTGCTG”, the binding signal in test [1] stood at 2.11 z-score; in test [2] it was 3.99 z-score; in test [3], 3.57 z-score; in test [4], 2.65 z-score; in test [5] it was 3.54 z-score; in test [6], 2.53 z-score.
Take “CCGATTAACATCAGAAATGCCCATGATGTTAATCGGGTCTTGATTCGCTTGACGCTGCTG”: the values for the binding signal in test [5] and in test [6] were 1.69 z-score and 1.76 z-score, respectively.
For the sequence “CCGATTAACATCAACGTGGGAAATGATGTTAATCGGGTCTTGATTCGCTTGACGCTGCTG”, the binding signal in test [1] amounted to 1.56 z-score; in test [2], 2.36 z-score; in test [3], 1.77 z-score; in test [4], 2.91 z-score; in test [5], 1.71 z-score; in test [6] it was 1.29 z-score.
Take “CCGATTAACATCACTCTTTTCCCTGATGTTAATCGGGTCTTGATTCGCTTGACGCTGCTG”: the binding signal is 2.32 z-score in test [1]; 3.09 z-score in test [2]; 4.46 z-score in test [3]; 2.99 z-score in test [4]; 2.63 z-score in test [5]; 1.85 z-score in test [6].
Take “CCGATTAACATCAAGGAAATTTCTGATGTTAATCGGGTCTTGATTCGCTTGACGCTGCTG”: the binding signal in test [5] was found to be 1.71 z-score; in test [6] it was 1.21 z-score.
With “CCGATTAACATCAACTTGGGAAATGATGTTAATCGGGTCTTGATTCGCTTGACGCTGCTG”, the binding signal in test [1] is 1.31 z-score; in test [2], 2.47 z-score; in test [3], 2.1 z-score; in test [4], 2.33 z-score; in test [5] it was 1.15 z-score; in test [6], 1.54 z-score.
As for “CCGATTAACATCAATCTTTTCCCTGATGTTAATCGGGTCTTGATTCGCTTGACGCTGCTG”, the binding signal in test [1] was 2.35 z-score; in test [2] it was 4.39 z-score; in test [3], 5.52 z-score; in test [4], 3.98 z-score; in test [5], 3.34 z-score; in test [6] it was 2.99 z-score.
For “CCGATTAACATCAGAATTCTCCCTGATGTTAATCGGGTCTTGATTCGCTTGACGCTGCTG”, the binding signal worked out at 2.74 z-score in test [1]; 4.1 z-score in test [2]; 3.64 z-score in test [3]; 2.57 z-score in test [4]; 4.02 z-score in test [5]; 3.58 z-score in test [6].
“CCGATTAACATCAAAGGGAATAGTGATGTTAATCGGGTCTTGATTCGCTTGACGCTGCTG”: the binding signal in test [1] was determined as 2.26 z-score; in test [2], 2.76 z-score; in test [3] it was 2.94 z-score; in test [4], 1.98 z-score; in test [5], 2.54 z-score; in test [6] it was 1.25 z-score.
Regarding “CCGATTAACATCAAAATTTCCAGTGATGTTAATCGGGTCTTGATTCGCTTGACGCTGCTG”, the figures for the binding signal in test [5] and in test [6] were 1.04 z-score and 1.16 z-score, respectively.
For “CCGATTAACATCAAAGGGGCTACTGATGTTAATCGGGTCTTGATTCGCTTGACGCTGCTG”, the binding signal was 2.79 z-score in test [1]; 3.08 z-score in test [2]; 2.12 z-score in test [3]; 3.2 z-score in test [5]; 3.13 z-score in test [6].
Regarding “CCGATTAACATCAATTCCCATCCTGATGTTAATCGGGTCTTGATTCGCTTGACGCTGCTG”, the binding signal in test [1] turned out to be 1.57 z-score; in test [2], 2.99 z-score; in test [3], 2.59 z-score; in test [4] it was 1.43 z-score; in test [5], 1.94 z-score; in test [6], 1.57 z-score.
In the case of “CCGATTAACATCAAGAAATTCCGTGATGTTAATCGGGTCTTGATTCGCTTGACGCTGCTG”, the binding signal amounted to 1.24 z-score in test [5] and 1.41 z-score in test [6].
Consider “CCGATTAACATCAGGATTATCCCTGATGTTAATCGGGTCTTGATTCGCTTGACGCTGCTG”, for which the binding signal stood at 2.26 z-score in test [1]; 2.9 z-score in test [2]; 1.47 z-score in test [3]; 2.37 z-score in test [4]; 5.15 z-score in test [5]; 1.73 z-score in test [6].
Turning to “CCGATTAACATCAGGGGCAGGGATGATGTTAATCGGGTCTTGATTCGCTTGACGCTGCTG”, the binding signal in test [1] was determined as 2.32 z-score; in test [2], 1.46 z-score; in test [3], 1.47 z-score; in test [4] it was 1.59 z-score; in test [5], 2.02 z-score; in test [6] it was 2.01 z-score.
With “CCGATTAACATCAATTGGGAAAATGATGTTAATCGGGTCTTGATTCGCTTGACGCTGCTG”, the binding signal in test [1] stood at 1.52 z-score; in test [2], 2.96 z-score; in test [3], 4.08 z-score; in test [4] it was 2.47 z-score; in test [5], 1.4 z-score; in test [6] it was 2.04 z-score.
For the sequence “CCGATTAACATCAAAATTTTCCGTGATGTTAATCGGGTCTTGATTCGCTTGACGCTGCTG”, the binding signal in test [5] came out at 1.74 z-score; in test [6], 1.66 z-score.
Regarding “CCGATTAACATCACGGAGATTCCTGATGTTAATCGGGTCTTGATTCGCTTGACGCTGCTG”, in test [5], the binding signal was 2.72 z-score.
With “CCGATTAACATCATCCTGGGAAATGATGTTAATCGGGTCTTGATTCGCTTGACGCTGCTG”, the binding signal worked out at 1.13 z-score in test [1]; 2.18 z-score in test [2]; 1.37 z-score in test [3]; 2.72 z-score in test [4]; 1.03 z-score in test [5]; 1.74 z-score in test [6].
Regarding “CCGATTAACATCAGGCAACTCCCTGATGTTAATCGGGTCTTGATTCGCTTGACGCTGCTG”, the binding signal in test [1] is 1.44 z-score; in test [2], 2.44 z-score; in test [3], 1.64 z-score; in test [4] it was 1.09 z-score; in test [5], 4.28 z-score; in test [6] it was 2.67 z-score.
For “CCGATTAACATCAGTGGGAAAAATGATGTTAATCGGGTCTTGATTCGCTTGACGCTGCTG”, the binding signal in test [1] worked out at 2.21 z-score; in test [2], 3.95 z-score; in test [3], 4.53 z-score; in test [4], 4.81 z-score; in test [5], 2.62 z-score; in test [6] it was 3.34 z-score.
As for “CCGATTAACATCAGGAAGCTCCCTGATGTTAATCGGGTCTTGATTCGCTTGACGCTGCTG”, the binding signal in test [1] came out at 1.2 z-score; in test [2], 1.37 z-score; in test [5] it was 3.72 z-score; in test [6] it was 1.33 z-score.
In test [5], “CCGATTAACATCAAGGAATGTCCTGATGTTAATCGGGTCTTGATTCGCTTGACGCTGCTG” displayed a binding signal of 1.74 z-score.
